In PubChem BioAssay AID1159580 (chemical genetic matrix, 2015):
“And” between values parts separate entries of the source, which are not always exact repeats. Identical values can stand only once. The campaign covered roughly 5,500 compounds. About 2,000 (36%) were called active. About 18% were inconclusive and are not listed. Cut-off read from the data, not from the text of the source: active = normalized growth mostly below about 0.91 (no sharp cut-off); inconclusive = no clear call, values can overlap the other calls; inactive = mostly above about 0.92. The list shows a part of the results.

Experiment: chemical genetic growth profiling, strain panel (AID 1159580);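 note: tested at 20 µM; growth read once vehicle control cultures reached saturation at 30 °C; 1 = growth at the plate median or of vehicle wells; lower values mean less growth of the strain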
Details: S. cerevisiae deletion strains, growth OD

Measured: normalized growth

CCCC(=O)O[C@]1(C(=O)CO)CCC2[C@@H]3CCC4=CC(=O)CC[C@]4(C)C3[C@@H](O)C[C@@]21C (stereo not given in full)
inactive: locus YAL013W, strain DEP1, stronger effect = lower value 1.01 | locus YAL021C, strain ccr4, stronger effect = lower value 0.997 | locus YAL026C, strain drs2, stronger effect = lower value 1.02 | locus YAL030W, strain snc1, stronger effect = lower value 1 | locus YBL061C, strain skt5, stronger effect = lower value 1 | locus YBR009C, strain hhf1, stronger effect = lower value 1 | locus YBR021W, strain FUR4, stronger effect = lower value 1.02 | locus YBR023C, strain chs3, stronger effect = lower value 1 | locus YBR171W, strain sec66, stronger effect = lower value 1.01 | locus YBR229C, strain ROT2, stronger effect = lower value 1.02 | locus YBR231C, strain swc5, stronger effect = lower value 1 | locus YBR279W, strain paf1, stronger effect = lower value 0.996 | locus YCL011C, strain gbp2, stronger effect = lower value 1.01 | locus YCL016C, strain dcc1, stronger effect = lower value 1.01 | locus YCL029C, strain bik1, stronger effect = lower value 0.983 | locus YCL061C, strain MRC1, stronger effect = lower value 1 | locus YCL069W, strain vba3, stronger effect = lower value 1 | locus YCR088W, strain abp1, stronger effect = lower value 1.01 | locus YDL005C, strain med2, stronger effect = lower value 1.01 | locus YDL035C, strain GPR1, stronger effect = lower value 0.997 | locus YDL040C, strain nat1, stronger effect = lower value 1.01 | locus YDL074C, strain BRE1, stronger effect = lower value 1.01 | locus YDL101C, strain DUN1, stronger effect = lower value 1.01 | locus YDL134C, strain PPH21, stronger effect = lower value 1.01 | locus YDL185W, strain tfp1, stronger effect = lower value 0.965 | locus YDL192W, strain arf1, stronger effect = lower value 0.98 | locus YDR001C, strain nth1, stronger effect = lower value 1.01 | locus YDR069C, strain doa4, stronger effect = lower value 1.01 | locus YDR101C, strain arx1, stronger effect = lower value 1.01 | locus YDR137W, strain rgp1, stronger effect = lower value 1.01 | locus YDR150W, strain NUM1, stronger effect = lower value 1.01 | locus YDR159W, strain sac3, stronger effect = lower value 0.998 | locus YDR162C, strain NBP2, stronger effect = lower value 0.991 | locus YDR195W, strain ref2 0.99 | locus YDR297W, strain sur2, stronger effect = lower value 1.01 | locus YDR318W, strain mcm21, stronger effect = lower value 1 | locus YDR334W, strain swr1, stronger effect = lower value 1.02 | locus YDR335W, strain msn5, stronger effect = lower value 1 | locus YDR388W, stronger effect = lower value 0.976 | locus YDR392W, strain spt3, stronger effect = lower value 1.01 | locus YDR502C, strain sam2, stronger effect = lower value 0.981 | locus YEL003W, strain gim4, stronger effect = lower value 1.01 | locus YEL037C, strain rad23, stronger effect = lower value 1 | locus YEL061C, strain CIN8 (second series), stronger effect = lower value 1.01 | locus YEL061C, strain CIN8, stronger effect = lower value 1 | locus YER015W, strain faa2, stronger effect = lower value 1.01 | locus YER016W, strain bim1, stronger effect = lower value 1.01 | locus YER110C, stronger effect = lower value 0.946 | locus YER111C, strain swi4, stronger effect = lower value 1.01 | locus YER155C, strain BEM2 (second series), stronger effect = lower value 1.01 | locus YER155C, strain BEM2, stronger effect = lower value 1.02 | locus YER167W, strain BCK2, stronger effect = lower value 1.01 | locus YFR010W, strain ubp6, stronger effect = lower value 1.01 | locus YGL078C, strain dbp3, stronger effect = lower value 0.978 | locus YGL086W, strain mad1, stronger effect = lower value 0.99 | locus YGL167C, strain pmr1, stronger effect = lower value 1.01 | locus YGL173C, strain kem1, stronger effect = lower value 1 | locus YGL227W, strain vid30, stronger effect = lower value 1.02 | locus YGL240W, strain doc1, stronger effect = lower value 1.01 | locus YGL248W, strain PDE1, stronger effect = lower value 1.02 | locus YGL253W, strain hxk2, stronger effect = lower value 1.01 | locus YGR135W, strain pre9, stronger effect = lower value 0.939 | locus YGR229C, strain SMI1, stronger effect = lower value 0.987 | locus YGR252W, strain gcn5, stronger effect = lower value 0.94 | locus YHR013C, strain ard1, stronger effect = lower value 1.01 | locus YHR027C, strain rpn1, stronger effect = lower value 1 | locus YHR030C, strain SLT2, stronger effect = lower value 1.01 and 1.04 | locus YHR079C, strain IRE1 (second series), stronger effect = lower value 0.997 | locus YHR079C, strain IRE1, stronger effect = lower value 1.05 | locus YHR094C, strain hxt1, stronger effect = lower value 0.984 | locus YHR129C, strain ARP1, stronger effect = lower value 1.01 | locus YHR142W, strain chs7, stronger effect = lower value 1.02 | locus YHR200W, strain rpn10, stronger effect = lower value 0.994 | locus YIL066C, strain RNR3, stronger effect = lower value 1.02 | locus YIL073C, strain SPO22, stronger effect = lower value 0.867 | locus YIL125W, strain kgd1, stronger effect = lower value 0.994 | locus YIR030C, strain dcg1, stronger effect = lower value 0.994 | locus YJL092W, strain hpr5, stronger effect = lower value 1.01 | locus YJL095W, strain BCK1 (second series), stronger effect = lower value 1 | locus YJL095W, strain BCK1, stronger effect = lower value 1.01 and 1.05 | locus YJL115W, strain asf1, stronger effect = lower value 1.02 | locus YJL129C, strain trk1, stronger effect = lower value 1.01 | locus YJL134W, strain LCB3, stronger effect = lower value 1.01 | locus YJL154C, strain vps35, stronger effect = lower value 1.01 | locus YJL164C, strain tpk1, stronger effect = lower value 1.01 | locus YJL166W, strain qcr8, stronger effect = lower value 1.01 | locus YJL168C, strain set2, stronger effect = lower value 0.976 | locus YJL187C, strain SWE1 (second series), stronger effect = lower value 1.01 | locus YJL187C, strain SWE1, stronger effect = lower value 1 | locus YJR043C, strain POL32, stronger effect = lower value 0.992
